According to PubChem BioAssay AID2253 (Southern Research Specialized Biocontainment Screening …, 2010):
In all, about 2,200 compounds went through this assay and about 1,300 (59%) were called active. The rule behind the calls is not given here. So high a share suggests a set chosen from earlier hits. A selection follows. Results with a measured potency or affinity are listed apart.

experiment: THP-1 cell cytotoxicity, dose response, cytotoxicity control for Salmonella PhoP regulon inhibitors, S. typhimurium screen hits (AID 2253); details: THP-1 viability, CellTiter-Glo luminescence, 72 h; series mostly up to 50 µM

Row | Structure (SMILES) | outcome
1 | COc1ccc(NC(=O)CN2CCCCC2)c([N+](=O)[O-])c1 | inactive
2 | CCOc1ccc(N/C=C/C(=O)c2ccc(OC)cc2)c([N+](=O)[O-])c1 | inactive
3 | CCCc1nnc(NC(=O)c2cn(CC)c3cc(N4CCN(C)CC4)c(F)cc3c2=O)s1 | inactive
4 | Cc1nc(SCC(=O)NC(C)c2ccccc2)c2oc3ccccc3c2n1 (configuration not stated) | inactive
5 | CCCn1c(SCC(=O)NCCc2ccccc2)nnc1-c1cccnc1 | inactive
6 | Cn1ccnc1C(O)c1ccc(OCc2ccccc2)cc1 (configuration not stated) | inactive
7 | CCOC(=O)c1c(N)ssc1=S | inactive
8 | O=S1(=O)CC(O)C(Nc2ccccc2Cl)C1 (configuration not stated) | inactive
9 | NC(=O)c1c(N)sc2c1CCCCC2 | inactive
10 | O=C(Nc1cnn(Cc2ccc(F)cc2)c1)c1cnccn1 | inactive
11 | O=C(Nc1cnc2ccccc2c1)N1CCOCC1 | inactive
12 | CC(C)(C)n1ncc2c(=O)n(CC(=O)Nc3ccc4c(c3)OCO4)cnc21 | inactive
13 | CC(C)n1cc(C(=O)N2CCCC(N3CCN(c4ccc(F)cc4)CC3)C2)cn1 (configuration not stated) | inactive
14 | O=[N+]([O-])c1ccc(N2CCN(CCOc3nonc3-c3ccccc3)CC2)c(Cl)c1 | inactive
15 | Cc1ccc(-n2nnnc2SCC(=O)Nc2ncc(Cc3ccccc3Cl)s2)cc1 | inactive
16 | Cc1ccc(NS(=O)(=O)c2ccc(N3C(=O)CCC3=O)cc2)cc1 | inactive
17 | CCC(CC)C(=O)N1c2ccc(F)cc2CCC1C (configuration not stated) | inactive
18 | CCOC(=O)N1CCN(C(=O)c2cn(CC)c3cc(N4CCN(C)CC4)c(F)cc3c2=O)CC1 | inactive
19 | Nc1[nH]c(=O)ncc1F | inactive
20 | O=C(NCCc1cn2ccccc2n1)c1ccccc1F | inactive
21 | Cc1nnc(NC(=O)CSc2ncnc3scc(-c4ccccc4)c23)s1 | inactive
22 | CC(C)CCn1c(SCC(=O)N2CC(=O)Nc3ccccc32)nc2scc(-c3cccs3)c2c1=O | inactive
23 | COc1ccc(/C=N/NC(=O)CC(=O)NCc2cccnc2)cc1 | inactive
24 | COC(=O)c1ccc(NC(=S)Nc2ccc3ccccc3c2)cc1 | inactive

Row | Structure (SMILES) | outcome
25 | COC(=O)c1ccccc1Oc1cnc2ccccc2n1 | inactive
26 | CC(=O)N1CCN(c2cc3c(cc2F)c(=O)c(C(=O)O)cn3C2CC2)CC1 | inactive
27 | CC(=O)c1sc(NC(=O)COc2ccc([N+](=O)[O-])cc2)nc1C | inactive
28 | Cn1c(CO)cnc1SCc1ccc([N+](=O)[O-])cc1 | inactive
29 | CCOC(=O)CC(=O)CSc1nc2c(c(C)c1C#N)CCC2 | inactive
30 | Cc1cc2c(c(=O)n1C)C(Cc1ccccc1)C(C#N)=C(N)O2 (configuration not stated) | inactive
31 | O=C1Nc2ccccc2C(O)(C(=O)N2CCCCC2)N1c1ccccc1 (configuration not stated) | inactive
32 | O=C1CC(c2ccccc2)n2ncnc2N1 (configuration not stated) | inactive
33 | NC1CCN(c2c(F)cc3c(=O)c(C(=O)O)cn(C4CC4)c3c2Cl)C1 (configuration not stated) | inactive
34 | Cc1ccc(CCNC(=O)C2CCCN(S(=O)(=O)c3c(C)noc3C)C2)cc1 (configuration not stated) | inactive
35 | Cc1ccc(CCNC(=O)C2CCN(S(=O)(=O)N3CCCC3)CC2)cc1 | inactive
36 | O=C(CSc1nccc(=O)[nH]1)N1c2ccccc2CCc2ccccc21 | inactive
37 | CCN(CCO)Cc1csc2ccccc12 | inactive
38 | O=C(N/N=C/c1cccn1-c1ccc([N+](=O)[O-])cc1)C(O)c1ccccc1 (configuration not stated) | inactive
39 | Cc1nc2ccccn2c1C(=O)N/N=C/c1ccccc1[N+](=O)[O-] | inactive
40 | Cc1cc(C(=O)N/N=C/c2cccc([N+](=O)[O-])c2O)n[nH]1 | inactive
41 | Cc1cc(C(=O)N/N=C/C=C/c2ccc3c(c2)OCO3)n[nH]1 | inactive
42 | CC1(C)CC2CC(C)(CN2C(=O)COC(=O)c2n[nH]c(=O)c3ccccc23)C1 (configuration not stated) | inactive
43 | CCOC(=O)c1sc2nccc(N(C)C)c2c1N=CNOCc1c(F)cccc1Cl | inactive
44 | O=C(CCCNS(=O)(=O)c1ccccc1)NCc1ccco1 | inactive
45 | O=C(Cn1cnc2ccccc2c1=O)NCc1ccco1 | inactive
46 | O=C1CSC(=S)N1c1ccc(F)cc1 | inactive
47 | COc1ccc(OC)c(C(=O)C2COC(=O)C2)c1 (configuration not stated) | inactive
48 | Cc1cc2ncn(CC(O)COc3cccc(C(=O)O)c3)c2cc1C (configuration not stated) | inactive

Row | Structure (SMILES) | outcome
49 | COc1ccc(C2C(C(=O)c3cccs3)=C(O)C(=O)N2c2nnc(C)s2)cc1OC (configuration not stated) | inactive
50 | Brc1ccc(OCCn2ccnc2)cc1 | inactive
51 | Clc1ccccc1OCCn1ccnc1 | inactive
52 | COc1ccc2c(c1)cc1n2CCN2CCCN=C12 | inactive
53 | CCn1cc(C(=O)NCc2ccncc2)c(=O)c2cc(F)c(N3CCN(C(=O)c4ccco4)CC3)cc21 | inactive
54 | O=C1CC(N2CCN(Cc3ccccc3)CC2)C(=O)N1c1ccccc1 (configuration not stated) | inactive
55 | O=C(CCCOc1ccccc1)N1CCCc2ccccc21 | inactive
56 | C(=N\N1CCN(Cc2ccccc2)CC1)/c1cccnc1 | inactive
57 | CC(C)(C)c1ccc(-c2n[nH]c(=S)n2/N=C/c2ccncc2)cc1 | inactive
58 | O=C(CCN1CCc2ccccc2C1)Nc1ccccc1F | inactive
59 | CCn1nnc(-c2ccccc2NC(=O)c2ccc(-n3cnnn3)cc2)n1 | inactive
60 | N#Cc1nc(-c2cccs2)oc1NCCCN1CCOCC1 | inactive
61 | CCOc1ccc(/C(O)=C2\C(=O)C(=O)N(CCN(C)C)C2c2cccc(OC)c2OC)cc1Cl (configuration not stated) | inactive
62 | O=C(CCn1nnc(-c2cccs2)n1)NCc1ccccc1Cl | inactive
63 | COc1ccc(C(=O)COc2nc(C)cc(C)c2C#N)cc1 | inactive
64 | CCc1nc2cc(Cl)c(Cl)cc2[nH]1 | inactive
65 | CC(=O)Nc1c(O)nc(SCC(=O)N2CCN(c3ccc(F)cc3)CC2)[nH]c1=O | inactive
66 | O=C(NCCCN1CCCC1=O)c1ccc(Cl)c(NS(=O)(=O)c2ccc(F)cc2)c1 | inactive
67 | CC(C)(C)NC(=O)CSc1nnc(-c2ccncc2)o1 | inactive
68 | CC(=O)NCCOc1c(C)cc(S(N)(=O)=O)cc1C | inactive
69 | Cn1cccc1CC(=O)N/N=C/C(Cl)=C/c1ccccc1 | inactive
70 | CC1(C)CC(=O)c2c(nc3ccccc3c2N)C1 | inactive
71 | Cc1cc(C(=O)N2CCN(C/C=C/c3ccccc3)CC2)no1 | inactive
72 | CC(CCc1ccccc1)NC(=O)c1ccccc1 (configuration not stated) | inactive

Row | Structure (SMILES) | outcome
73 | COCc1cc(C)nc(N2CCc3ccccc32)c1C#N | inactive
74 | COc1ccc(-c2cnn3c(N)c(S(=O)(=O)C(C)(C)C)cnc23)cc1 | inactive
75 | Brc1ccc(NC2=Nc3ccccc3CC2)cc1 | inactive
76 | COc1cc(C2NC(=O)NC(c3ccccc3)=C2C(C)=O)ccc1OCC(=O)O (configuration not stated) | inactive
77 | COc1ccc(S(=O)(=O)n2nc(OC(=O)c3cccs3)cc2N)cc1 | inactive
78 | Nc1cc(N)nc(SCC(=O)Nc2ccc3c(c2)OCCCO3)n1 | inactive
79 | Cc1ccc2cc(C(=O)O)c(C)nc2c1 | inactive
80 | O=C(NCc1cccnc1)c1ccc(Cl)cc1[N+](=O)[O-] | inactive
81 | Cc1cc([N+](=O)[O-])cc2ncccc12 | inactive
82 | CCOc1cc(C2C(C(=O)OC)=C(C)N=C3SCCC(=O)N32)ccc1OC(C)=O (configuration not stated) | inactive
83 | COc1ccc(Oc2coc3cc(OC(=O)c4cccs4)ccc3c2=O)cc1 | inactive
84 | Cc1cc(C)nc(N(C#N)C(C)C(=O)N(C)C)n1 (configuration not stated) | inactive
85 | O=C(NC(=Nc1ccccc1)N1CCOCC1)Nc1ccccc1 | inactive
86 | Cc1cccnc1N(C(=O)Nc1ccccc1)C1=NCC(C)(C)S1 | inactive
87 | OC(COCc1cccs1)CN1CCN(c2ccccn2)CC1 (configuration not stated) | inactive
88 | CCCCOC(=O)CCNc1n[nH]c(=O)[nH]c1=O | inactive
89 | Clc1ccc(CNCc2cccs2)cc1Cl | inactive
90 | O=C(Cc1cn2ccsc2n1)Nc1ccccc1Oc1ccccc1 | inactive
91 | Cc1ccc(S(=O)(=O)NCCC(=O)OCn2nnc3ccccc3c2=O)cc1 | inactive
92 | CN(C(=O)/C=C/c1ccccc1)C1CCS(=O)(=O)C1 (configuration not stated) | inactive
93 | CNC(=O)c1ccc(-c2ccc(F)cc2)s1 | inactive
94 | CCCSc1nc(N2CCCC2)c2c(c1C#N)CC(C)(C)OC2 | inactive
95 | C=CCNC(=O)c1ccc(N(C)S(=O)(=O)c2ccc(OC)cc2)cc1 | inactive
96 | CC1CN(C(=O)CCc2ccccc2)C(C)CN1C(=O)CCc1ccccc1 (configuration not stated) | inactive

Row | Structure (SMILES) | outcome
97 | O=C(c1ccc(Cl)cc1Cl)C1(n2cncn2)Oc2ccccc2C1O (configuration not stated) | inactive
98 | Cc1ccc(C(=O)NCc2ccc(Cl)cc2)o1 | inactive
99 | O=[N+]([O-])c1ccc(-c2ccn[nH]2)o1 | inactive
100 | CN(c1ccccc1)S(=O)(=O)c1ccc(C(=O)Nc2nnc(-c3ccc(F)cc3)o2)cc1 | inactive
101 | COc1cccc(OC)c1C(=O)NC(=S)Nc1cc(-c2nc3ccccc3[nH]2)ccc1Cl | inactive
102 | COC(=O)c1c(C(=O)OC)c(-c2cccc(C)c2)n2c1CS(=O)(=O)C2 | inactive
103 | CCn1cc(C(C)(C)C)c(C#N)c1NC(C)=O | inactive
104 | O=C(Cn1cnc2scc(-c3ccccc3)c2c1=O)N1CCOCC1 | inactive
105 | C=CC1=C(C(=O)O)N2C(=O)[C@@H](NC(=O)/C(=N/OCC(=O)O)c3csc(N)n3)[C@H]2SC1 | inactive
106 | CC(C)(C)c1n[nH]c(=S)n(/N=C/c2cccs2)c1=O | inactive
107 | Cc1ccsc1/C=N/NC(=O)Cn1cnc2ccccc21 | inactive
108 | C=CCSC1=Nc2sccc2C2=NC(=O)CN12 | inactive
109 | NC(=O)c1oc2ccccc2c1NC(=O)CN1CCCCC1 | inactive
110 | O=C(CN1CCCCC1)Nc1cccc2c1OCO2 | inactive
111 | O=c1[nH]c2cc3c(cc2cc1CN(CCc1ccccc1)Cc1nnnn1CC1CCCO1)OCO3 (configuration not stated) | inactive
112 | CC(C)CNC(=S)NC1CCCC1 | inactive
113 | Cc1cc([N+](=O)[O-])ccc1NC(=O)Cc1ccc(F)cc1 | inactive
114 | O=C(CN1CCC(NC(=O)c2cccc(F)c2)CC1)NCc1ccccc1F | inactive
115 | Cn1c(SCC(=O)NC(=O)c2cccc([N+](=O)[O-])c2)nnc1-c1ccc(F)cc1 | inactive
116 | CN(C)CCNC(=O)c1ccc(COCC(F)(F)F)cc1 | inactive
117 | COc1ccc(/C=C/C(=O)O)cc1COc1cccc(C)c1 | inactive
